# VACV mCherry inh – inhibitors of vaccinia virus infection (mCherry reporter signal) | Vaccinia virus mCherry reporter infection, fluorescence | Potency, µM (series often up to 36.5 µM), without a hit: top-dose activity change, negative = inhibition, hits mostly inhibitors | 310,000 compounds, 0.63% hits | AID 720579; calls by dose curve; tested in A549 cells; further: nearly all actives have a fitted effect of over 35% in size
# HCV inhibitor – inhibitors of hepatitis C virus infection. AID 651820. Potency, µM (series often up to 41.8 µM), inactives show at the top dose activity change, negative = inhibition, most hits filed as inhibitors. Huh7.5.1 HCVcc-Cre infection, luciferase reporter, 44 h. 340,000 compounds, 3.4% hits; active means well fitted inhibition curve with a large enough effect; inconclusive means small, poorly fitted or top-dose-only effect, or another doubt; inactive means no such curve, though single readings can be large or run the other way
#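 Cells (1,000/well) were plated 4 h before compound, then infected with HCVcc-Cre virus (~0.5 moi). After 44 h further culture, infection was read as luciferase luminescence following a 15 min substrate incubation at room temperature.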
# Vaccinia Venus – vaccinia inhibition (Venus reporter); Potency, µM (doses to about 36.5 µM), without a hit: top-dose activity change, negative = inhibition, hits mostly inhibitors; Vaccinia virus Venus reporter expression, fluorescence; AID 720580; 330,000 compounds, 0.46% hits; calls by dose curve; tested in A549 cells; further: nearly all actives have a fitted effect of over 30% in size
# LASV entry inh – inhibitors of Lassa virus binding or cell entry. Lassa virus pseudotype entry inhibition, cell reporter. Potency, µM (series often up to 37.9 µM), inactives show at the top dose activity change, negative = inhibition, actives largely listed as inhibitors. 300,000 compounds, 1.2% hits. AID 540256; calls by dose curve; tested in HEK293 cells; further: nearly all actives have a fitted effect of over 50% in size
# Marburg entry inh – blocks Marburg virus binding to or entry into cells; Marburg virus pseudotyped entry inhibition, cell reporter; Potency, µM (highest dose often 37.8 µM), inactives show at the highest dose activity change, negative = inhibition, most hits filed as inhibitors; 300,000 compounds, 1.8% hits; calls by dose curve; tested in HEK293 cells
# Active calls of the source: *; i = inactive; ? = inconclusive; nt = not tested or not shown; [ ] = another dose, or the depositor's remark. The list is not random: actives were taken first. Their share in the collection is about 4.6%. On the % scale 0 is the no-effect control and ±100 the full control effect; potency means the concentration at half of the fitted maximal effect.
SMILES,VACV mCherry inh,HCV inhibitor,Vaccinia Venus,LASV entry inh,Marburg entry inh
O=C(c1cc(-c2ccco2)on1)N1CCN(C(c2ccccc2)c2ccccc2)CC1,nt,2.5µM*,nt,-17%,?
CCN(CC)c1ccc(NC(=O)CCc2nc3cccnc3n2Cc2cccs2)c(C)c1,7%,nt,-8%,-23%[46.1 µM],?
N#CC1=C(SCC(=O)c2ccc(Br)cc2)NC2=C(C(=O)CCC2)C1c1ccco1 (configuration not stated),?,4.5µM*,?,?,8.9µM*
O=C(Cc1ccccc1)NO,-17%,nt,-14%,nt,nt
Fc1cccc(Cl)c1-c1nnc2ccc3ccccc3n12,nt,10µM*,nt,nt,nt
CCCN(CCC)CCCNC(=O)c1cc2c(=O)n(CC)c3ccccc3c2s1,-14%,7.9µM*,-14%,?,10µM*
COc1cc2ccc(=O)oc2cc1O,13%,13%,1%,nt,nt
Oc1c(C(Nc2nccs2)c2ccc(C(F)(F)F)cc2)ccc2cccnc12 (configuration not stated),7.1µM*,?,?,?,4.5µM*
CCCn1c2ccccc2c2cnn(CC(=O)N(CCCOC)Cc3ccco3)c(=O)c21,-14%,nt,-14%,-26%[46.1 µM],nt
C[C@H](N)CN1CCc2ccc(Br)cc21,-12%,?,-19%,?,3.5µM*
O=C(O)c1ccc(CSc2nc3ccc(N4C(=O)C5C6C=CC(C6)C5C4=O)cc3s2)cc1 (configuration not stated),-21%,11%,-2%,-2%,?
CN(C)c1ccc(/C=C2\C=Cc3ccccc32)cc1F,-9%,nt,8%,nt,nt
COc1ccccc1C(=O)Nc1ccc2c(c1)CCCN2C(=O)c1cccs1,i,?,-21%,?,?
CCC/C=C1/CCCOC(C(=O)NCc2ccccc2)(C(F)(F)F)C1 (configuration not stated),-3%,0.89µM*,-3%,nt,nt
NC(=O)CC(NC(=O)Cc1ccc(Br)cc1)c1ccc(N2CCC(Cc3ccccc3)CC2)c([N+](=O)[O-])c1 (configuration not stated),?,-1%,11µM*,nt,nt
CCOC(=O)c1noc2nc(C)n(CC(=O)NC(C)CC)c(=O)c12 (configuration not stated),-8%,nt,-5%[7.34 µM],12%[46.1 µM],nt
CCN(CC)CCCN(C(=O)c1ccco1)c1nc(-c2ccc(C)cc2)cs1,?,?,-5%,?,8.9µM*
CCC(=NCc1ccco1)c1c(O)n(C2CCCCC2)c(=O)[nH]c1=O,nt,-2%,nt,3.7µM*,-2%
CSc1ccc(CN(C)C(C)C(=O)NCC2CCCCC2)cc1 (configuration not stated),-21%,1%,-7%,16%[46.1 µM],11µM*
CC[C@H]1SC2=NC(C)=C(C(=O)OCCOC)[C@@H](c3ccc(C(=O)OC)cc3)N2C1=O,nt,nt,nt,nt,-19%
Cc1cccc(COCC(Cc2ccccc2)N2CCN(C(=O)c3cc(Cl)cc(Cl)c3)CCC2=O)c1 (configuration not stated),?,-2%[8.37 µM],?,?,?
COC(=O)c1ccccc1NC(=O)CCS(=O)(=O)c1nc(-c2ccc3c(c2)OCO3)cc(C(F)(F)F)n1,-9%,nt,-16%,15%[46.1 µM],16%[46.1 µM]
Cc1c(C(=O)Nc2cccc(F)c2)cnn1-c1ccccc1,-5%,11µM*,-20%,?,?
O=C(c1ccc(F)cc1)C1CCN(CCn2c(=O)[nH]c3ccccc3c2=O)CC1,-1%,?,-19%,0%,11µM*
O=C1OC2(CCCCC2)CC2=C1[C@H]1O[C@](c3ccsc3)(Cc3c1ccc1ccccc31)O2,nt,nt,nt,?,2%[14.2 µM]
Cc1nc(SCC(=O)Nc2c(C)n(C)n(-c3ccccc3)c2=O)c2cnn(-c3ccccc3)c2n1,nt,25µM*,nt,nt,nt
Cc1cn([C@H]2C[C@H](O)[C@@H](CCC(=O)NCC(c3ccccc3)c3ccccc3)O2)c(=O)[nH]c1=O,14%,nt,9%,nt,nt

# Compound activity as filed in PubChem BioAssay.
